Data taken from PubChem BioAssay (EPA / NIEHS).
Records with an inconclusive call do not appear. The source made the active and inactive calls. Rule for the calls: active = hit-call score of the fitted dose curve at least 0.9, where 1 is the maximum; inconclusive = response in the unintended direction; inactive = score below 0.9.

These molecules were tested against Bile acid receptor (Homo sapiens) (UniProt Q96RI1) (assay: NVS_NR_hFXR_Agonist: NovaScreen (NVS) Nuclear Receptor Binding Assay for human Farnesoid X Receptor Agonism (FXR) (AID 2283347)).
Sequence of Bile acid receptor (Homo sapiens) (Q96RI1 whole entry, looked up): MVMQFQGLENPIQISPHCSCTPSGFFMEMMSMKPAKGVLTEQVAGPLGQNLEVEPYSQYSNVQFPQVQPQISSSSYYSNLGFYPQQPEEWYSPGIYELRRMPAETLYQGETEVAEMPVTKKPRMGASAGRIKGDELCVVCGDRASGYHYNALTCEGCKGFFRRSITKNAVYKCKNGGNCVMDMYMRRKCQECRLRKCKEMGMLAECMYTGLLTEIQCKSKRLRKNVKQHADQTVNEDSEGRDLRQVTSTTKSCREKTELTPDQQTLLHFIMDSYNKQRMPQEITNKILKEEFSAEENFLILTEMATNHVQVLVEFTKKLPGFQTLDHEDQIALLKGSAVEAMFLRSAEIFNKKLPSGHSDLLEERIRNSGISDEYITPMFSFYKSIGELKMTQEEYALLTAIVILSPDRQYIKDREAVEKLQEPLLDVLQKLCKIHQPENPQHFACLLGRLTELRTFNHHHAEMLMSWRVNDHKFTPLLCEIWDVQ
Protocol: NVS_NR_hFXR_Agonist is a biochemical, single-readout assay that uses extracted gene-proteins in a cell-free assay. Measurements were taken 1 hour after chemical dosing in a 384-well plate.NVS_NR_hFXR_Agonist is one of one assay component(s) measured or calculated from the NVS_NR_hFXR_Agonist assay. It is designed to make measurements of fluorescent resonance energy transfer, a form of binding reporter, as detected with fluorescent resonance energy transfer signals by Time-Resolved Fluorescence Resonance Energy Transfer (TR-FRET) technology.Data from the assay component NVS_NR_hFXR_Agonist was analyzed into 1 assay endpoint. This assay endpoint, NVS_NR_hFXR_Agonist, was analyzed in the positive analysis fitting direction relative to DMSO as the negative control and baseline of activity. Using a type of binding reporter, gain-of-signal activity can be used to understand changes in the binding as they relate to the gene NR1H4. Furthermore, this assay endpoint can be referred to as a primary readout, because the performed assay has only produced 1 assay endpoint. To generalize the intended target to other relatable targets, this assay endpoint is annotated to the nuclear receptor intended target family, where the subfamily is non-steroidal.
Binding assays used specific radioligands (tritiated, iodinated) with non-radioactive competitive displacement ligands in agonist or antagonist protocols (as indicated) and various reference compounds and inhibitors to titrate specific binding to receptors and transporters. Most enzyme assays (CYPs, kinases, phosphatases, proteases, HDACs) used recombinant protein and specific substrates (fluorescence mostly, some colorimetric and radioactive) and inhibitors, followed by a biochemical separation of substrate and product. All assays for the biochemical HTS were initially run in duplicate at a single concentration (10 uM for CYP450 assays and 25 uM for all others). […] Each assay was run with positive and negative controls, and concurrent controls on every plate. The follow-up (secondary) screen tested active chemical-pairs in concentration series, as well as a few additional assays not tested in the primary screen, some selected negative inactives, and several cases re-run in the concentration series for confirmatory purposes.
`c1ccc(C[n+]2cccc3ccccc32)cc1` was tested, and the outcome was “inactive”. In the case of `CCc1c(C(=O)NN2CCCCC2)nn(-c2ccc(Cl)cc2Cl)c1-c1ccc(Br)cc1`, the outcome is reported as “inactive”. For `COCC(C)OCC(C)O` (stereo unspecified), the outcome was “inactive”. For `CCCCOC(=O)[C@@H](C)Oc1ccc(Oc2ccc(C(F)(F)F)cn2)cc1`, the outcome was “inactive”. For `CC(C)OC(=O)C(C)(C)Oc1ccc(C(=O)c2ccc(Cl)cc2)cc1`, the AC50 was 25 µM (active). `CC1(C)C(=O)N(Br)C(=O)N1Br` was tested, and the outcome was “inactive”. In the case of `Cc1nn(C)c(Oc2ccccc2)c1C=NOCc1ccc(C(=O)OC(C)(C)C)cc1`, the outcome is reported as “inactive”. With `CCCCCCCCOC(=O)c1cc(O)c(O)c(O)c1` the outcome was “inactive”. With `CCN(Cc1cccnc1)C(=O)c1cccc(Cl)c1[C@]1(C)C(=O)N(Cc2ccc(OC)cc2OC)c2ccc(Cl)cc21` the AC50 was 15.1 µM (active). For `CCN(CC)CCOc1ccc(C(=C(Cl)c2ccccc2)c2ccccc2)cc1`, the outcome was “inactive”. In the case of `O=C(O)C1(C(=O)Nc2ccc(Cl)cc2Cl)CC1`, the outcome is reported as “inactive”. In the case of `COc1cc(C(C)C)c2c(c1)S(=O)(=O)N(COc1cc(=O)n3cccc(OCCN4CCCCC4)c3n1)C2=O`, the outcome is reported as “inactive”. In the case of `CCN(CCC#N)c1ccc(N=Nc2c(Cl)cc([N+](=O)[O-])cc2Cl)cc1`, the outcome is reported as “inactive”. For `CCCCOC(=O)C(C)Oc1ccc(Oc2ccc(C(F)(F)F)cn2)cc1` (stereo unspecified), the outcome was “inactive”. For `CCCCOC(=O)c1ccc(O)cc1`, the outcome was “inactive”. In the case of `Cc1c(C)c2c(c(C)c1O)CCC(C)(COc1ccc(CC3SC(=O)NC3=O)cc1)O2` (stereo unspecified), the outcome is reported as “inactive”.
